# According to PubChem BioAssay (NCI):
# Compounds without any hit were thinned out: in the full panel of roughly 79,000, 15% have a hit. A number with no mark means an inactive call. Activity calls are given as the source filed them. No stated cut-off is given here; in the data, active means growth inhibition above about 70%; inactive means the rest.
# Legend:
# [1] = NCI Yeast Anticancer Drug Screen. Data for the rad52 strain (AID 147);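 further: 0% = growth of vehicle-treated control cultures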; conditions: S. cerevisiae rad52 mutant growth inhibition, hits give high values
# Summary of the method: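 Genetically altered yeast (DNA damage repair defect) treated with compound; inhibition calculated relative to vehicle.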
# [2] = NCI Yeast Anticancer Drug Screen. Data for the wt1 strain (AID 149);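 further: 0% = growth of vehicle-treated wt1 cultures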; conditions: S. cerevisiae wt1 strain (SPY 50644) growth inhibition, hits give high values
# Summary of the method: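 Growth inhibition read against vehicle controls after compound exposure of the wt1 yeast strain.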
# [3] = NCI Yeast Anticancer Drug Screen. Data for the rad50EPP+ strain (AID 151);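 further: 0% = growth of vehicle-treated control cultures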; conditions: S. cerevisiae rad50 mutant strain, hits give high values
# Summary of the method: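 Strain rad50EPP+; compound exposure; % growth inhibition vs vehicle.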
# [4] = NCI Yeast Anticancer Drug Screen. Data for the mgt1 strain (AID 153); conditions: S. cerevisiae mgt1 mutant growth inhibition, hits give high values
# Summary of the method: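 Read-out: yeast growth inhibition vs vehicle control. Strain mgt1, drawn from a panel altered in DNA damage repair or cell cycle control.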
# [5] = NCI Yeast Anticancer Drug Screen. Data for the rad50 strain (AID 155);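 further: 0% = growth of vehicle-only cultures of the same strain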; conditions: S. cerevisiae rad50 strain growth inhibition, hits give high values
# Summary of the method: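 Readout: growth inhibition relative to vehicle-treated cultures. Compound exposure was carried out in a genetically defined yeast strain deficient in DNA damage repair.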
# [6] = NCI Yeast Anticancer Drug Screen. Data for the mec2-1 strain (AID 157); conditions: S. cerevisiae mec2-1 strain, hits give high values
# Summary of the method: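 Cells of the genetically defined mec2-1 yeast strain are incubated with test compound. Inhibition of growth is calculated against vehicle-treated controls.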
# [7] = NCI Yeast Anticancer Drug Screen. Data for the rad14 strain (AID 159);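 further: 0% = growth of vehicle-treated control cultures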; conditions: S. cerevisiae rad14 strain growth inhibition, hits give high values
# Summary of the method: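 Growth inhibition vs vehicle controls; genetically altered yeast strain (DNA damage repair defect) treated with test compounds.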
# [8] = NCI Yeast Anticancer Drug Screen. Data for the sgs1 mgt1 strain (AID 161);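 further: 0% = growth of cultures given vehicle only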; conditions: S. cerevisiae sgs1 mgt1 strain, hits give high values
# Summary of the method: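 Read-out: growth inhibition vs vehicle controls. Cells: mutant yeast strain deficient in DNA damage repair.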
# [9] = NCI Yeast Anticancer Drug Screen. Data for the CLN2oe strain (AID 163);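 further: 0% = growth of vehicle-only control cultures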; conditions: S. cerevisiae CLN2oe strain, hits give high values
# Summary of the method: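 Strain altered in cell-cycle control, incubated with compound; growth compared to solvent-treated controls.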
# [10] = NCI Yeast Anticancer Drug Screen. Data for the cln2 rad14 strain (AID 165);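 further: 0% = growth equal to vehicle treated cultures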; conditions: S. cerevisiae cln2 rad14 strain, hits give high values
# Summary of the method: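 The screen exposed genetically defined yeast (cln2 rad14) to test compounds and scored growth inhibition relative to vehicle-treated controls.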
# [11] = NCI Yeast Anticancer Drug Screen. Data for the bub3 strain (AID 167); conditions: S. cerevisiae bub3 mutant strain, hits give high values
# Summary of the method: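 Readout: yeast growth inhibition, expressed relative to vehicle-only wells. The test organism is a mutant strain from a panel with lesions in DNA repair or checkpoint genes.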
# [12] = NCI Yeast Anticancer Drug Screen. Data for the wt2 strain (AID 169);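 further: 0% = growth of vehicle-treated yeast cultures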; conditions: S. cerevisiae wt2 strain growth inhibition, hits give high values
# Summary of the method: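 Steps: yeast strain treated with compound; growth recorded; inhibition calculated relative to cultures given vehicle alone.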
# [13] = NCI Yeast Anticancer Drug Screen. Data for the mlh1 strain (AID 171);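 further: 0% = growth of vehicle-treated control cultures of the same strain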; conditions: S. cerevisiae mlh1 strain growth inhibition, hits give high values
# Summary of the method: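 Yeast screen: mutant strain plus compound, growth scored against vehicle control wells.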
# [14] = NCI Yeast Anticancer Drug Screen. Data for the sgs1 strain (AID 173);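 further: 0% = growth of vehicle-only control cultures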; conditions: S. cerevisiae sgs1 mutant, hits give high values
# Summary of the method: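 Inhibition of yeast growth served as the measure. The mutant strain was treated with each compound, and growth was normalised to cultures receiving vehicle alone.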
# [15] = NCI Yeast Anticancer Drug Screen. Data for the mlh1 rad18 strain (AID 175); conditions: S. cerevisiae mlh1 rad18 strain growth inhibition, hits give high values
# Summary of the method: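 Compound-treated yeast growth, normalised to vehicle controls. Strain bears defined DNA repair mutations.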
# [16] = NCI Yeast Anticancer Drug Screen. Data for the rad18 strain (AID 177); conditions: S. cerevisiae rad18 mutant growth inhibition, hits give high values
# Summary of the method: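 Inhibition values reflect reduced yeast growth compared with vehicle-treated controls, using a strain engineered with a DNA damage repair defect.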
# [17] = at 5.0 µM (retest, dose inferred, filed as 0.5)
# [18] = at 50.0 µM (retest, dose inferred, filed as 5.0)
smiles,measurement,setting,value
Cc1ccc2ccc3cccc4ccc1c2c34,growth inhibition,[1]; at 1.2 µM,-1%
same,growth inhibition,[1]; at 3.7 µM,0%
same,growth inhibition,[1]; at 11.0 µM,5%
same,growth inhibition,[1]; at 33.0 µM,23%
same,growth inhibition,[1]; at 100.0 µM,27%
same,growth inhibition,[2]; at 1.2 µM,-2%
same,growth inhibition,[2]; at 3.7 µM,-2%
same,growth inhibition,[2]; at 11.0 µM,-3%
same,growth inhibition,[2]; at 33.0 µM,2%
same,growth inhibition,[2]; at 100.0 µM,15%
same,growth inhibition,[3]; at 1.2 µM,-2%
same,growth inhibition,[3]; at 3.7 µM,4%
same,growth inhibition,[3]; at 11.0 µM,20%
same,growth inhibition,[3]; at 33.0 µM,33%
same,growth inhibition,[3]; at 100.0 µM,31%
same,growth inhibition,[4]; at 1.2 µM,-1%
same,growth inhibition,[4]; at 3.7 µM,-1%
same,growth inhibition,[4]; at 11.0 µM,-3%
same,growth inhibition,[4]; at 33.0 µM,-3%
same,growth inhibition,[4]; at 100.0 µM,18%
same,growth inhibition,[5]; at 1.2 µM,4%
same,growth inhibition,[5]; at 3.7 µM,49%
same,growth inhibition,[5]; [17],-1%
same,growth inhibition,[5]; at 11.0 µM,21%
same,growth inhibition,[5]; at 33.0 µM,37%
same,growth inhibition,[5]; [18],41%
same,growth inhibition,[5]; at 50.0 µM,25.6%
same,growth inhibition,[5]; at 100.0 µM,66%
same,growth inhibition,[6]; at 1.2 µM,-1%
same,growth inhibition,[6]; at 3.7 µM,0%
same,growth inhibition,[6]; [17],3%
same,growth inhibition,[6]; at 11.0 µM,2%
same,growth inhibition,[6]; at 33.0 µM,13%
same,growth inhibition,[6]; [18],12%
same,growth inhibition,[6]; at 50.0 µM,4.75%
same,growth inhibition,[6]; at 100.0 µM,26%
same,growth inhibition,[7]; at 1.2 µM,1%
same,growth inhibition,[7]; at 3.7 µM,0%
same,growth inhibition,[7]; at 11.0 µM,3%
same,growth inhibition,[7]; at 33.0 µM,14%
same,growth inhibition,[7]; at 100.0 µM,23%
same,growth inhibition,[8]; [17],-3%
same,growth inhibition,[8]; [18],20%
same,growth inhibition,[8]; at 50.0 µM,10.6%
same,growth inhibition,[9]; at 1.2 µM,-7%
same,growth inhibition,[9]; at 3.7 µM,-2%
same,growth inhibition,[9]; at 11.0 µM,-4%
same,growth inhibition,[9]; at 33.0 µM,-13%
same,growth inhibition,[9]; at 100.0 µM,13%
same,growth inhibition,[10]; [17],-3%
same,growth inhibition,[10]; [18],6%
same,growth inhibition,[10]; at 50.0 µM,14.2%
same,growth inhibition,[11]; at 1.2 µM,-1%
same,growth inhibition,[11]; at 3.7 µM,0%
same,growth inhibition,[11]; [17],2%
same,growth inhibition,[11]; at 11.0 µM,2%
same,growth inhibition,[11]; at 33.0 µM,26%
same,growth inhibition,[11]; [18],44%
same,growth inhibition,[11]; at 50.0 µM,61.5%
same,growth inhibition,[11]; at 100.0 µM,58%
same,growth inhibition,[12]; at 1.2 µM,-1%
same,growth inhibition,[12]; at 3.7 µM,7%
same,growth inhibition,[12]; at 11.0 µM,-3%
same,growth inhibition,[12]; at 33.0 µM,-2%
same,growth inhibition,[12]; at 100.0 µM,18%
same,growth inhibition,[13]; at 1.2 µM,-2%
same,growth inhibition,[13]; at 3.7 µM,-2%
same,growth inhibition,[13]; at 11.0 µM,-5%
same,growth inhibition,[13]; at 33.0 µM,3%
same,growth inhibition,[13]; at 100.0 µM,30%
same,growth inhibition,[14]; at 1.2 µM,-3%
same,growth inhibition,[14]; at 3.7 µM,-1%
same,growth inhibition,[14]; at 11.0 µM,2%
same,growth inhibition,[14]; at 33.0 µM,23%
same,growth inhibition,[14]; at 100.0 µM,42%
same,growth inhibition,[15]; [17],-3%
same,growth inhibition,[15]; [18],52%
same,growth inhibition,[15]; at 50.0 µM,70.3% (active)
O=C1c2ccccc2-c2nc3ccccc3nc21,growth inhibition,[1]; at 1.2 µM,-27%
same,growth inhibition,[1]; at 3.7 µM,-30%
same,growth inhibition,[1]; at 11.0 µM,-10%
same,growth inhibition,[1]; at 33.0 µM,90% (active)
same,growth inhibition,[1]; at 100.0 µM,91% (active)
same,growth inhibition,[2]; at 1.2 µM,-20%
same,growth inhibition,[2]; at 3.7 µM,-17%
same,growth inhibition,[2]; at 11.0 µM,-11%
same,growth inhibition,[2]; at 33.0 µM,33%
same,growth inhibition,[2]; at 100.0 µM,66%
same,growth inhibition,[3]; at 1.2 µM,3%
same,growth inhibition,[3]; at 3.7 µM,28%
same,growth inhibition,[3]; at 11.0 µM,79% (active)
same,growth inhibition,[3]; at 33.0 µM,95% (active)
same,growth inhibition,[3]; at 100.0 µM,81% (active)
same,growth inhibition,[4]; at 1.2 µM,-50%
same,growth inhibition,[4]; at 3.7 µM,-43%
same,growth inhibition,[4]; at 11.0 µM,-26%
same,growth inhibition,[4]; at 33.0 µM,-1%
same,growth inhibition,[4]; at 100.0 µM,61%
same,growth inhibition,[5]; at 1.2 µM,-6%
same,growth inhibition,[5]; at 3.7 µM,-15%
same,growth inhibition,[5]; [17],80% (active)
same,growth inhibition,[5]; at 11.0 µM,0%
same,growth inhibition,[5]; at 33.0 µM,85% (active)
same,growth inhibition,[5]; [18],97% (active)
same,growth inhibition,[5]; at 50.0 µM,-20.6%
same,growth inhibition,[5]; at 100.0 µM,83% (active)
same,growth inhibition,[6]; at 1.2 µM,-79%
same,growth inhibition,[6]; at 3.7 µM,-54%
same,growth inhibition,[6]; [17],83% (active)
same,growth inhibition,[6]; at 11.0 µM,-41%
same,growth inhibition,[6]; at 33.0 µM,50%
same,growth inhibition,[6]; [18],98% (active)
same,growth inhibition,[6]; at 50.0 µM,-35.1%
same,growth inhibition,[6]; at 100.0 µM,67%
same,growth inhibition,[7]; at 1.2 µM,-43%
same,growth inhibition,[7]; at 3.7 µM,-39%
same,growth inhibition,[7]; at 11.0 µM,-31%
same,growth inhibition,[7]; at 33.0 µM,15%
same,growth inhibition,[7]; at 100.0 µM,46%
same,growth inhibition,[8]; [17],-21%
same,growth inhibition,[8]; [18],25%
same,growth inhibition,[8]; at 50.0 µM,-24.4%
same,growth inhibition,[9]; at 1.2 µM,-38%
same,growth inhibition,[9]; at 3.7 µM,-18%
same,growth inhibition,[9]; at 11.0 µM,-39%
same,growth inhibition,[9]; at 33.0 µM,-9%
same,growth inhibition,[9]; at 100.0 µM,34%
same,growth inhibition,[10]; [17],25%
same,growth inhibition,[10]; [18],52%
same,growth inhibition,[10]; at 50.0 µM,3.35%
same,growth inhibition,[11]; at 1.2 µM,-19%
same,growth inhibition,[11]; at 3.7 µM,-13%
same,growth inhibition,[11]; [17],21%
same,growth inhibition,[11]; at 11.0 µM,-11%
same,growth inhibition,[11]; at 33.0 µM,46%
same,growth inhibition,[11]; [18],39%
same,growth inhibition,[11]; at 50.0 µM,-14.2%
same,growth inhibition,[11]; at 100.0 µM,66%
same,growth inhibition,[12]; at 1.2 µM,-25%
same,growth inhibition,[12]; at 3.7 µM,-22%
same,growth inhibition,[12]; at 11.0 µM,-10%
same,growth inhibition,[12]; at 33.0 µM,28%
same,growth inhibition,[12]; at 100.0 µM,61%
same,growth inhibition,[13]; at 1.2 µM,-31%
same,growth inhibition,[13]; at 3.7 µM,-30%
same,growth inhibition,[13]; at 11.0 µM,-25%
same,growth inhibition,[13]; at 33.0 µM,-1%
same,growth inhibition,[13]; at 100.0 µM,61%
same,growth inhibition,[14]; at 1.2 µM,-48%
same,growth inhibition,[14]; at 3.7 µM,-57%
same,growth inhibition,[14]; at 11.0 µM,-57%
same,growth inhibition,[14]; at 33.0 µM,-19%
same,growth inhibition,[14]; at 100.0 µM,36%
same,growth inhibition,[15]; [17],84% (active)
same,growth inhibition,[15]; [18],99% (active)
same,growth inhibition,[15]; at 50.0 µM,66.7%
same,growth inhibition,[16]; at 1.2 µM,-47%
same,growth inhibition,[16]; at 3.7 µM,-38%
same,growth inhibition,[16]; at 11.0 µM,-28%
same,growth inhibition,[16]; at 33.0 µM,12%
same,growth inhibition,[16]; at 100.0 µM,58%
